According to PubChem BioAssay AID1030 (National Center for Advancing Translational Sciences (NCATS), 2008):
The whole screen tested about 220,000 compounds, of which about 16,000 (7.3%) were called active. Roughly 25% stayed inconclusive and do not appear here. Calls follow the shape of the dose curve; as a rule, active = well fitted inhibition curve with a large enough effect (not every such curve was filed as active); inconclusive = small, poorly fitted or top-dose-only effect, or another doubt; inactive = no such curve, though single readings can be large or run the other way. The list comes from a sample in which actives are over-represented; it also holds similar structures and randomly drawn compounds. A call without a number means that no potency is given here.

The compounds below were run against Aldehyde dehydrogenase 1A1 (Homo sapiens) (UniProt P00352) (assay: qHTS Assay for Inhibitors of Aldehyde Dehydrogenase 1 (ALDH1A1)). Conditions: Purified ALDH1A1, NADH fluorescence, propionaldehyde substrate; series mostly up to 75.3 µM.
Sequence of Aldehyde dehydrogenase 1A1 (Homo sapiens) (P00352 whole entry, looked up): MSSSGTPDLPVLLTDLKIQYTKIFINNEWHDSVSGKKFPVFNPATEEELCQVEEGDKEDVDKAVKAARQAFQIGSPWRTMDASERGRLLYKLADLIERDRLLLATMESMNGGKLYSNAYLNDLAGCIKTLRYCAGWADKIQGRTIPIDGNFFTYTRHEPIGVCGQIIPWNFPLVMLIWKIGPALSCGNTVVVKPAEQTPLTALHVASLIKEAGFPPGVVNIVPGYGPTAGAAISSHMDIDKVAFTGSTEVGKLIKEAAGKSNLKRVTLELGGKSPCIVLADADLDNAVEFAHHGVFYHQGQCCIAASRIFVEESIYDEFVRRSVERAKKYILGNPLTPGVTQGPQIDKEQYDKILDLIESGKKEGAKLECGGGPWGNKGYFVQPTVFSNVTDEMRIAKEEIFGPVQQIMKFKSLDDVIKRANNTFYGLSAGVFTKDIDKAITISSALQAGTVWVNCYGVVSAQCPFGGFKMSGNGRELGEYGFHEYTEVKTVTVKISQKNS
Potency is read from the fitted curve at half-maximal effect.

Row | Compound | Potency
1 | CCOCCCNC(=O)c1c[nH]c2cc(C)ccc2c1=O | inactive
2 | Cc1cc2nc3c(=O)n(Cc4ccccc4)c(=O)[nH]c3nc2cc1N | 12.6 µM (active)
3 | Cc1ccc(NC(=O)CN2CCCCC2)c2c1CC(C)(C)O2 | inactive
4 | COc1ccc(-c2csc(Nc3ccccn3)n2)cc1 | inactive
5 | O=C(c1cccc([N+](=O)[O-])c1)N1CCN(C(=O)c2ccco2)CC1 | inactive
6 | Cc1ccc(C(=O)N/N=C\c2cc(Br)c(Br)o2)cn1 | inactive
7 | CCOc1cc(/C=N/NC(=O)c2ccc(CSc3nncn3C)cc2)ccc1OCC(=O)N1CCOCC1 | inactive
8 | O=C(CSc1nc(C2CC2)nc2ccccc12)Nc1ccc2c(c1)OCCO2 | inactive
9 | O=C(NCCOc1ccccc1F)Nc1ccc(Br)cc1 | inactive
10 | Fc1ccc(CNc2nc3ccccc3n3nnnc23)cc1 | inactive
11 | NS(=O)(=O)c1ccc(CCNC(=O)CCCn2c(SCC(=O)N3CCCC3)nc3ccsc3c2=O)cc1 | inactive
12 | CCCCC(=O)NNC(=S)NC(=O)C(c1ccccc1)c1ccccc1 | inactive
13 | Cc1nccc(-c2ccc(-n3c(C)ccc3C)cc2)n1 | inactive
14 | CCOc1ccccc1C(=O)NCCCn1ccnc1 | inactive
15 | C/C(=N/NC(=O)c1ccc(Br)o1)c1ccc(C)o1 | inactive
16 | Cn1cc(/C=C/C(=O)N2CCCC(C(=O)c3ccc(C(F)(F)F)cc3)C2)cn1 (centres undefined) | inactive
17 | CCOc1ccc(C(=O)Nc2cc(OC)ccc2OC)cc1 | inactive
18 | CCn1cc(/C=C2/SC(=S)NC2=O)c(C)n1 | inactive
19 | O=C(COC(=O)c1ccc[nH]c1=O)Nc1ccc2c(c1)OC(F)(F)O2 | inactive
20 | O=C(CCN1CCN(c2ccccc2)CC1)NNC(=S)Nc1ccccc1 | inactive
21 | COc1ccc2c(c1)CCC/C2=N\OC(=O)c1ccccc1F | inactive
22 | COc1ccc(NC(=S)NCCNC(C)=O)cc1 | inactive
23 | COc1ccccc1C(=O)N1CC2(C)CC1CC(C)(C)C2 (centres undefined) | inactive

Row | Compound | Potency
24 | COc1ccc(OC)c(C(=O)c2coc3ccc(OC)cc23)c1 | 14.1 µM (active)
25 | CN(C)/C=C(/C(=O)c1ccc(F)cc1)S(=O)(=O)c1ccc(F)cc1 | inactive
26 | Cc1ccc(CC2CC(=O)N(c3nc(C)cc(C)n3)C2=O)cc1 (centres undefined) | inactive
27 | O=C1/C(=C\Nc2ccccc2)CCN1c1ncccn1 | 20 µM (active)
28 | C=CCN(CC=C)S(=O)(=O)c1ccc(C(=O)Nc2nc3c(s2)CCc2ccccc2-3)cc1 | inactive
29 | COc1ccc2[nH]cc(CCNc3ncnc4ccc(-c5ccc(C(=O)N(C)C)cc5)cc34)c2c1 | 25.1 µM (active)
30 | CC(=O)Nc1ccc(NC(=O)COc2ncnc3ccccc23)cc1 | inactive
31 | CCOC(=O)CN1CCC(c2ccccc2)CC1 | inactive
32 | O=C(O)Cc1ccc(-c2ccccc2)cc1 | inactive
33 | O=C1CCCC(O)=C1N=Nc1ccc2ncsc2c1 | 25.1 µM (active)
34 | CNC(=O)NC(=O)CSc1nnc(-c2ccc(F)cc2)n1CC1CCCO1 (centres undefined) | inactive
35 | O=C(O)c1cccc(NC(=O)c2cc(-c3cccc(Cl)c3)nc3ccccc23)c1 | inactive
36 | CCCc1cc(-c2n[nH]c(=S)n2Cc2ccccc2)cs1 | 7.94 µM (active)
37 | O=C1CN(C(=O)CN2C(=O)NC3(CCCCC3)C2=O)c2ccccc2N1 | 15.8 µM (active)
38 | CCN(CC)S(=O)(=O)c1ccc(Cl)c(NC(=O)c2ccncc2)c1 | 12.6 µM (active)
39 | COc1ccc(CC(N)C(=O)NC2C(O)[C@H](n3cnc4c(N(C)C)ncnc43)O[C@@H]2CO)cc1 (some centres undefined) | inactive
40 | Cc1ccc2cc(C)c(N3CCC(C)CC3)nc2c1 | inactive
41 | COc1ccc(-c2cc(C(=O)NCc3ccco3)no2)cc1OC | inactive
42 | Oc1ccc(N2CCN(C(=S)NCc3ccccc3)CC2)cc1 | 20 µM (active)
43 | CCCOCC(O)CC(CC)C(=O)NNC(=S)Nc1ccccc1 (centres undefined) | inactive
44 | COc1cccc(C(=O)Nc2cccnc2)c1OC | inactive
45 | COCCNS(=O)(=O)c1cc(Br)ccc1OC | inactive
46 | Cn1nnnc1NCc1ccc(Cl)c(Cl)c1 | inactive

Row | Compound | Potency
47 | O=C(OCc1ccccc1F)c1ccc2c(c1)OCCO2 | inactive
48 | CCn1c(CSc2nc(C)cc(C)n2)nnc1SCC(N)=O | inactive
49 | CCCOc1ccc(C2c3c(oc4cc(C)c(C)cc4c3=O)C(=O)N2CCCN2CCOCC2)cc1 (centres undefined) | 3.98 µM (active)
50 | NS(=O)(=O)c1ccc(NC(=S)NC(=O)c2cccnc2)cc1 | inactive
51 | Cn1c(=O)n(C)c2cc(NS(=O)(=O)c3ccc(F)cc3)ccc21 | inactive
52 | Fc1ccc(Nc2nnns2)cc1 | 2 µM (active)
53 | CCN(CC)C(=O)CSc1nc2ccccc2n1CC(=O)N1CCN(c2ccccc2OC)CC1 | inactive
54 | O=C(NCc1ccncc1)C(=O)NCc1ccco1 | inactive
55 | O=C1C(=O)N(CCN2CCOCC2)C(c2ccccn2)/C1=C(/O)c1ccc(Cl)cc1 (centres undefined) | 12.6 µM (active)
56 | CCOC(=O)/C(C#N)=C/c1cn(CCC(=O)O)nc1-c1ccc(Br)cc1 | inactive
57 | COc1cc(/C=N/NC(=S)Nc2cccnc2)cc(OC)c1O | inactive
58 | Cc1ccc(CN2CCC(N3CCC(C(=O)NCC4CCCO4)CC3)CC2)o1 (centres undefined) | inactive
59 | Cc1ccc(CNC(=O)CCNS(=O)(=O)c2ccc(Br)s2)cc1 | inactive
60 | COc1ccc(N(C(=O)c2cccnc2)S(=O)(=O)c2ccc3c(c2)n(C)c(=O)n3C)cc1 | inactive
61 | CCN(CCn1cccn1)Cc1nc(-c2ccc(C(=O)OC)cc2)no1 | inactive
62 | C/C(=N/NC(=O)C1COc2ccccc2O1)c1ccco1 (centres undefined) | inactive
63 | COc1ccc(Br)c2c1C(=O)CC2 | inactive
64 | Cn1cc(CN2CCC(C(O)CCc3ccccc3)CC2)c(-c2ccccc2F)n1 (centres undefined) | inactive
65 | COC(=O)C1=C(C)Nc2ncnn2C1c1cccnc1 (centres undefined) | inactive
66 | CCn1c(-c2ccncc2)n[nH]c1=S | inactive
67 | COc1ccc(Cl)cc1-n1c(C)cc(C(=O)OCC(=O)N2CC(=O)Nc3ccccc32)c1C | inactive
68 | CCC(C)CN1CCC(CO)(Cc2ccccc2Cl)CC1 (centres undefined) | inactive
69 | Cn1cc([N+](=O)[O-])c(C(=O)Nc2cnn(Cc3ccc(F)cc3)c2)n1 | inactive

Row | Compound | Potency
70 | CCCCCC(=O)NC(=S)NNC(=O)c1ccc([N+](=O)[O-])cc1 | 14.1 µM (active)
71 | Cc1cccc(NC(=O)CSc2nc3c(c(=O)[nH]2)CCCC3)c1C | inactive
72 | COc1ccc(/C=N/N=C2/C(=O)Nc3ccccc32)cc1O | inactive
73 | CCc1nc(C)cn1S(=O)(=O)c1cc(OC)c(C)cc1C | inactive
74 | CCCC(=O)Nc1ccc2c(c1)nc1n2CCSC1 | 25.1 µM (active)
75 | CC(NC(=O)Nc1ccc2c(c1)OCO2)c1ccncc1 (centres undefined) | inactive
76 | CCCCN(CC)CCCNC(=O)c1ccc(CSc2nc3ccncc3[nH]2)cc1 | inactive
77 | COC(=O)C1=C(C)Nc2ncnn2C1c1ccco1 (centres undefined) | inactive
78 | COC1(C2=NCCN2)COc2ccccc2O1 (centres undefined) | inactive
79 | COc1ccc(CN2CCCC(C(=O)c3ccc(Cl)cc3)C2)cc1Cn1cncn1 (centres undefined) | inactive
80 | CCNC(=S)N1CCN(C(=O)c2ccco2)CC1 | inactive
81 | CCOC(=O)N1CCN(C(=O)c2ccccc2N(Cc2ccccc2)S(=O)(=O)c2ccc(OC)cc2)CC1 | inactive
82 | O=C(NCc1nnc(SCC(=O)N2CCCc3ccccc32)o1)c1ccccc1F | 28.2 µM (active)
83 | NC(=O)c1ccc(NC(=O)COC(=O)C(Cc2ccccc2)NC(=O)c2ccccc2)cc1 (centres undefined) | 0.891 µM (active)
84 | COC(=O)c1nc(NC(=O)c2ccc(C(C)(C)C)cc2)n[nH]1 | inactive
85 | COc1cccc(OC)c1C(=O)Nc1ccc(Cc2ccncc2)cc1 | inactive
86 | CC(=O)N1c2ccccc2N(Cc2ccc([N+](=O)[O-])cc2)C(=O)C1(C)C | inactive
87 | CCOC(=O)Cn1nnnc1C | inactive
88 | CC(C)c1nc(CNC(=O)CC2C(=O)NCCN2Cc2ccoc2)cs1 (centres undefined) | inactive
89 | COc1cc(NC(=O)c2cccs2)ccc1NC(=O)c1ccccc1Cl | inactive
90 | CCCCN1CCNC1=S | inactive
91 | CCC(C)(C)NC(=O)C(c1cccc(OC)c1OC)N(CC(C)C)C(=O)CCC(=O)Nc1cc(C)on1 (centres undefined) | inactive
92 | Cc1ccc(SC(CC(=O)c2ccc(C(C)(C)C)cc2)C(=O)O)cc1 (centres undefined) | 0.199 µM (active)

Row | Compound | Potency
93 | COc1ccc2[nH]c(C)c(CCN(Cc3cccs3)C(=S)Nc3ccccc3OC)c2c1 | 25.1 µM (active)
94 | COc1ccc(N2C(=O)C(O)C2c2ccc(C)cc2)cc1 (centres undefined) | inactive
95 | CC(=O)Nc1ccc(NC(=S)NC(=O)c2ccc([N+](=O)[O-])c(C)c2)cc1 | inactive
96 | CNS(=O)(=O)c1ccc(N2CCCC2=O)c([N+](=O)[O-])c1 | inactive
97 | C/[N+]([O-])=C\c1ccc([N+](=O)[O-])o1 | inactive
98 | COc1cccc(C(O)Cc2nc3ccccc3n2C)c1OC (centres undefined) | inactive
99 | Cc1cc(NC(=O)CN2C(=O)NC(C)(CCc3ccccc3)C2=O)no1 (centres undefined) | inactive
100 | Cc1ccc2c(c1)N(C(=O)CCC(=O)N1CCc3ccccc3C1)CCO2 | 20 µM (active)
101 | C=CCn1c(=N)n(CC(O)COc2ccc(OC)cc2)c2ccccc21 (centres undefined) | inactive
102 | ClC1(Cl)CC1CSc1ncn[nH]1 (centres undefined) | inactive
103 | COC(=O)C1=C(C)N(C)C(=S)NC1c1ccccc1 (centres undefined) | inactive
104 | Cc1ccc(COc2ccc(C(=O)NN)cc2)cc1 | 1 µM (active)
105 | O=C(Cc1c(F)cccc1Cl)Nc1ccc(-n2cnnn2)cc1 | inactive
106 | CCCCCCCCc1c(O)nc(-n2[nH]c(C)c(CCO)c2=O)[nH]c1=O | inactive
107 | O=C(NC1CCCC1)C(c1ccc(N2CCOCC2)cc1)N(C(=O)c1ccco1)c1ccccc1F (centres undefined) | inactive
108 | Cc1ccc(-n2c(C)cc(/C=C(\C#N)C(=O)NCC3CCCO3)c2C)cc1 (centres undefined) | 3.16 µM (active)
109 | Cc1nc2ccc(C(=O)N3CCN(c4ccccc4)CC3)cc2s1 | inactive
110 | O=C(Oc1ccccc1)Oc1ccc2c(c1)oc(=O)c1ccccc12 | 17.8 µM (active)
111 | NC(=O)C1(N2CCCCC2)CCN(C(=O)c2ccc(C#Cc3ccccc3)o2)CC1 | inactive
112 | Cn1c(=O)[nH]c(=O)c2c1nc(N1CCCCCC1)n2CC(=O)c1ccccc1 | inactive
113 | COc1ccc(-c2nn(-c3ccccc3)cc2CN2CCCO2)c(F)c1 | inactive
114 | CCOC(=O)Cn1c(=O)oc2cc(S(=O)(=O)NCC3CCCO3)ccc21 (centres undefined) | inactive
